Source: PubChem BioAssay (National Center for Advancing Translational Sciences (NCATS))
This is a sample that favours compounds with a hit; in the whole collection about 10% have one here.
HPGD block = inhibitors of human 15-hydroxyprostaglandin dehydrogenase (HPGD); 4.3% of 150,000 active; Potency, µM, without a hit: at the highest dose activity change, negative = inhibition, usual class: inhibitors; purified HPGD, NADH fluorescence kinetic, PGE2 substrate; AID 894; P15428; further: potency means the concentration at half of the fitted maximal effect; on the % scale 0 is the no-effect control and ±100 the full control effect
Target sequence (P15428 whole entry, looked up): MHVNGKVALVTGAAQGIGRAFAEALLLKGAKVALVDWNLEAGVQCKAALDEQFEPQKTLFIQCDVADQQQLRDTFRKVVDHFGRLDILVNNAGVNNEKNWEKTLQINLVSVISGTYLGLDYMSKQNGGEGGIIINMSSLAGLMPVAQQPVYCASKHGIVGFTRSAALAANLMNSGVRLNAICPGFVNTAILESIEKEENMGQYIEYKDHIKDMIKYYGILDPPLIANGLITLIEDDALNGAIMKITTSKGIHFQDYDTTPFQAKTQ
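NADH formation kinetics: reaction with 30 uM PGE2 and 1 mM NAD+ (final), 20 nM enzyme, Tris-HCl pH 8 with Tween 20, after 15 min compound preincubation at room temperature. Fluorescence change, last versus first of five reads.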
PNC inhibitor = inhibitors of perinucleolar compartment assembly; activity change (PNC), negative = inhibition, % at 10 µM; PC3M PTB-GFP, PNC prevalence imaging, 16 h; stronger effect = lower value; 3.1% of 140,000 active;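 active means readout at or below -70, meaning at least 70% loss of cells showing the perinucleolar compartment, a nuclear body marking cancer cells; inconclusive means readout between -30 and a set limit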;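 further: plate controls were DMSO wells for no effect and camptothecin positive control wells for full effect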
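Compounds are pinned in duplicate onto adhered PC3M cells stably expressing GFP-tagged PTB and incubated 16 h at 37 C. Cells are then fixed, nuclei stained with Hoechst, and PNC-positive cells counted.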
LMNA splice mod = LMNA splicing modulation; HeLa LMNA splicing GFP/RFP minigene ratio, 48 h; AID 1487; 0.01% of 200,000 active; Potency, µM (top dose mostly 46.1 µM), inactives show at the highest dose ratio change, negative = inhibition, hits mostly inhibitors; active means well fitted inhibition curve with a large enough effect in the signal ratio, with a control signal flat, not every such curve was filed as active; inconclusive means small, poorly fitted or top-dose-only effect, or effect the other way, or a change in a side signal; the % refers to the signal ratio; further: potency means the concentration at half of the fitted maximal effect; on the % scale 0 is the no-effect control and ±100 the full control effect
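S3 HeLa stable clones carrying a lamin A-EGFP splicing minigene plus DsRed2 were seeded at 600 cells/well in Opti-MEM with 2% FBS, pin-dosed and incubated 48 h at 37°C. Acumen cytometry (488 nm) gave the GFP/RFP total-intensity ratio.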
12-hLO inh = inhibitors of human 12-lipoxygenase (ALOX12); P18054; purified 12-hLO, xylenol orange hydroperoxide absorbance; Potency, µM (highest dose often 57.1 µM), for the others: top-dose activity change, negative = inhibition, actives largely listed as inhibitors; 0.12% of 150,000 active; active means well fitted inhibition curve with a large enough effect; inconclusive means small, poorly fitted or top-dose-only effect; further: potency means the concentration at half of the fitted maximal effect; on the % scale 0 is the no-effect control and ±100 the full control effect; nearly all actives have a fitted effect of over 55% in size
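Hydroperoxide formation by human 12-lipoxygenase from 40 uM arachidonic acid was followed colorimetrically via ferric-xylenol orange complex, using the 573/405 nm absorbance ratio. Enzyme concentration was 150 nM, with 30 min reaction at room temperature.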
ALDH1A1 block = ALDH1A1 (human) enzyme inhibition. Potency, µM (top dose mostly 75.3 µM), without a hit: at the highest dose activity, negative = inhibition, actives largely listed as inhibitors. Purified ALDH1A1, NADH fluorescence, propionaldehyde substrate. P00352. 7.3% of 220,000 active;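 further: potency means the concentration at half of the fitted maximal effect; plate controls were no enzyme wells and a reference inhibitor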
HPGD inh conf = human HPGD enzyme inhibition, confirmation | shares compounds with HPGD block | recombinant HPGD, NADH fluorescence, PGE2 substrate | Potency, µM (doses to about 57.1 µM), for the others: at the top dose activity change, negative = inhibition, most hits filed as inhibitors | 90% of 90 active; calls by dose curve
Starred values were filed as active, the others as inactive; ? = inconclusive; / = not tested or not shown; [ ] = dose if it differs, or a comment. Unless noted, the call rests on the fitted dose curve; in most records, active means well fitted inhibition curve with a large enough effect (not every such curve was filed as active); inconclusive means small, poorly fitted or top-dose-only effect, or another doubt; inactive means no such curve, though single readings can be large or run the other way.

SMILES	HPGD block	PNC inhibitor	LMNA splice mod	12-hLO inh	ALDH1A1 block	HPGD inh conf
Cc1oc(-c2cccc(Cl)c2)nc1CSc1nc2c(c(=O)[nH]1)CCC2	0.562µM*	-12.3	?	-6.6%	4.5%	1.26µM*
COc1ccc(S(=O)(=O)Nc2cc(Sc3ncn[nH]3)c(O)c3ccccc23)cc1	1.12µM*	-27.7	?	?	?	0.355µM*
Cc1ccc(NS(=O)(=O)c2cc(C(=O)N3CCc4ccccc4C3)ccc2Cl)cc1	-21.3%	-5.8	?	-2.3%	6.4%	-36.3%
CCCCCCCc1cc2c(cn1)=C(OC)C(C)(OC(C)=O)C(=O)C=2Cl (stereo unspecified)	-5.1%	/	/	/	-10.9%	/
Cc1ccc(S(=O)(=O)N(C)c2ccc(C(=O)N3CCC(C(N)=O)CC3)cc2)cc1	28.2µM*	13.2	5.7%	-4.7%	0.8%	?
O[C@H](CN1CCN(c2cccc(Cl)c2)CC1)C(c1ccccc1)c1ccccc1	-8.9%	/	/	-26.1%	-9.9%	/
CCN1CCN(c2ncc3c(n2)CCN(CC(C)C)C3)CC1	/	/	-1.9%[46 µM]	/	/	/
O=C(c1ccc(N2CCCC2=O)cc1)N1CCCCCC1	0.224µM*	80.6	-2.9%[0.0737 µM]	2.0%	?	0.282µM*
CN(C)C(=O)c1ccc(-c2nc(Nc3ccncc3)c3ccccc3n2)cc1	0.159µM*	/	?	1.6%	0.6%	0.112µM*
COc1ccc(NC(=O)CC2C(=O)N(C)C(=S)N2Cc2ccco2)cc1 (stereo unspecified)	-13.2%	7.4	-13.6%	0.0%	12.9%	/
COCCNC(=O)/C(C#N)=C/C=C/c1ccccc1	/	/	?	/	-2.7%	/
O=C1[C@@H]2C=CC=CC2=NC(=S)N1CCN1CCC(=C(c2ccc(F)cc2)c2ccc(F)cc2)CC1	/	/	/	-5.1%	/	/
CCCCCCCCCCCCCCCCCCO	-7.8%	/	?	-0.4%[0.00818 µM]	11.0%	/
CC1CCCN(C(=O)c2sc3cc([N+](=O)[O-])ccc3c2Cl)C1 (stereo unspecified)	0.447µM*	63.1	7.8%[0.0737 µM]	3.3%	5.62µM*	0.501µM*
Cc1ccc(NC(=O)CN2C(=O)S/C(=C\c3cc(C)n(-c4ccc(C(=O)O)cc4)c3C)C2=O)cc1	/	/	?	/	13.8%	/
Cc1ccc(C)c(Cn2nnc3c(=O)[nH]c(C(=O)NCc4ccco4)nc32)c1	0.562µM*	30.8	13.8%	-17.1%	-14.2%	0.316µM*
Cc1ccc2scc(N3CCc4ccccc4C3)c(=O)c2c1	/	/	-16.7%[46 µM]	/	/	/
Fc1ccccc1CSc1nc2ncc(Br)cc2[nH]1	0.794µM*	35.7	1.4%	0.0%	-15.4%	0.631µM*
COC(=O)c1ccc(C(=O)OC)c(-n2c(=O)c3ccccc3c3ccccc3c2=O)c1	-24.0%	-21.3	?	-0.3%	?	/
COCCNC(=O)C1CCC(Cn2c(=S)[nH]c3ccccc3c2=O)CC1 (stereo unspecified)	1.78µM*	-13.9	?	-2.7%	-5.8%	1.12µM*
O=C(NCc1ccccc1)NC1CC2CCC(C1)N2Cc1ccco1 (stereo unspecified)	-2.3%	19.6	3.4%	2.9%	3.1%	/
O=C(NCCc1ccccc1)C1CCC(CNc2c(N3CCCCC3)c(=O)c2=O)CC1 (stereo unspecified)	6.31µM*	63.3	?	-0.3%	-15.7%	6.31µM*
O=C(CSc1nc2ncc(Br)cc2[nH]1)c1cccc([N+](=O)[O-])c1	7.94µM*	5.5	?	-2.6%	?	2.24µM*
CCN(CC)C(=O)c1sc2nc(-c3cccs3)cc(-c3ccc(Cl)cc3)c2c1N	6.31µM*	48.6	2.5%	-0.6%	?	10µM*
O=C(c1ccc(COc2ccccc2Br)cc1)N1CCCCC1	0.0447µM*	8.0	-7.2%	-7.0%	?	0.0891µM*
OC(CCN1CCCCC1)(c1ccccc1)C1CCCCC1 (stereo unspecified)	-3.4%	132.1	-2.6%	-1.9%	11.2%	/
O=C(Cn1cnc2ccccc2c1=O)N1CCc2ccccc2C1	/	/	?	/	2.3%	/
